# A selection: hits, their analogues and other compounds. The true share with any hit is near 21%.
# DRD3 agonist = agonists of human D3 dopamine receptor | D3R DiscoveRx beta-arrestin cells, luminescence, 90 min | max activation, % | P35462 | hit rate 0.58% among 410,000; in the data active means max activation above about 30%; further: 0% is about no effect
# Target sequence (P35462 whole entry, looked up): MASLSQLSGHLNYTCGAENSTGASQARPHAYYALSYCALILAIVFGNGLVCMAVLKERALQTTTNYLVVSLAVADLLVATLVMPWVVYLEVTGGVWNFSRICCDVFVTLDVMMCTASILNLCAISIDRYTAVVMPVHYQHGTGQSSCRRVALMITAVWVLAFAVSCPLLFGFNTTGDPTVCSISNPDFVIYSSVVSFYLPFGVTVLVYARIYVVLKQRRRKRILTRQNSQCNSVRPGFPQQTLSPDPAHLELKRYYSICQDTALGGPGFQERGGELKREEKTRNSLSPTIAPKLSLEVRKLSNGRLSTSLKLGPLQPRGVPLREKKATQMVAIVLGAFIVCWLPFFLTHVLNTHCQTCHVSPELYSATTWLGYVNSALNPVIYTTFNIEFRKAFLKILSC
#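 Agonist-mode cell screen: cells plated at 1500/well and incubated overnight at 37 °C, then exposed to library compounds for 90 min at 37 °C. Detection reagent was added for 30–60 min at room temperature, and luminescence was read.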
# IL1B secr inh = inflammasome signaling inhibition, IL-1 beta readout. THP-1 LPS/ATP IL-1B secretion, AlphaLISA, 16 h; hits give low values. activity change, % at 57.5 µM. hit rate 4.7% among 360,000. AID 743279; in the data active means activity change below about -50%; inconclusive means mostly about -30% to -49%; further: on the % scale 0 is the no-effect control and ±100 the full control effect
#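 Secreted IL-1B measured by AlphaLISA bead assay after 16 h compound exposure of THP-1 cells; compounds (final up to 57.5 uM) added 1 h before LPS (250 ng/mL) and ATP (1.25 mM) stimulation; lower signal means less secretion.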
# DRD3 antagonist = D3 dopamine receptor (human) antagonism; P35462; D3R cells, DiscoveRx beta-arrestin luminescence, antagonist mode; hits give low values; max response, negative = inhibition, %; hit rate 2.5% among 360,000; in the data active means max response below about -50%; inconclusive means no clear call, values can overlap the other calls; further: on the % scale 0 is the no-effect control and ±100 the full control effect
#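 Cells expressing the human receptor were seeded at 1500 cells/well, incubated overnight at 37 degrees C in 5% CO2, then exposed to library compounds with dopamine controls for 90 minutes at 37 degrees C before luminescent detection.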
# ClpP mod = qHTS Assay for Activators of ClpP; purified B. subtilis ClpP, FRET peptide cleavage, 20 min; Potency, µM (series often up to 57.5 µM), inactives show at the top dose activity change, negative = active; hit rate 1.9% among 340,000; active means well fitted falling curve with a large enough effect; inconclusive means small, poorly fitted or top-dose-only effect; inactive means no such curve, though single readings can be large or run the other way; further: potency means the concentration at half of the fitted maximal effect; the source files actives as falling curves though it sought activators and does not explain the sign; nearly all actives have a fitted effect of over 65% in size
# Target sequence (P80244 whole entry, looked up): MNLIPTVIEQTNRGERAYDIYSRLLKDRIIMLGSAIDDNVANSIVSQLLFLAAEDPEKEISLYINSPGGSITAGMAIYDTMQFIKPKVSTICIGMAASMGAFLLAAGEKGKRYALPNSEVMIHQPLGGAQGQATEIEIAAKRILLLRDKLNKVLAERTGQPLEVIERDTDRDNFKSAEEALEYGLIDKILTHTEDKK
#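 FRET quenching reversal measured ClpP activation: 10 microg/mL B. subtilis ClpP at pH 8 with the FRET-FV decapeptide, read at 430 nm after 320 nm excitation. The 20-min minus 0-min signal was scaled between DMSO/no-enzyme wells and ADEP (5.8 microM final).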
# DT40 TDP1 CPT = DT40-hTDP1 cell growth loss with CPT; Potency, µM (titrated, usually from 46.2 µM), for the others: at the top dose activity change, negative = growth inhibition, most hits filed as inhibitors; chicken DT40 Tdp1-/-;hTDP1 cells + 20 nM CPT, ATP luminescence, 48 h; hit rate 12% among 420,000; further: potency means the concentration at half of the fitted maximal effect; on the % scale 0 is the no-effect control and ±100 the full control effect; nearly all actives have a fitted effect of over 55% in size
#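 Cell growth measured by CellTiter-Glo luminescence after a minimum 48 h, 37 C compound exposure with 20 nM CPT in Tdp1-knockout DT40 cells stably expressing hTDP1, seeded 400/well; qHTS titration format.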
# TDP1 cell noCPT = qHTS for Inhibitors of human tyrosyl-DNA phosphodiesterase 1 (TDP1): qHTS in cells in absence of CPT. DT40 Tdp1-/- hTDP1 cells, no CPT, ATP luminescence, 48 h. Potency, µM (top dose mostly 46.2 µM), inactives show top-dose activity change, negative = growth inhibition, most hits filed as inhibitors. hit rate 15% among 420,000; further: potency means the concentration at half of the fitted maximal effect; on the % scale 0 is the no-effect control and ±100 the full control effect; nearly all actives have a fitted effect of over 55% in size
#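 Cells were dispensed at 400 per well, compounds added by pin tool, plates incubated ≥48 hr at 37 °C, then CellTiter-Glo added for 30 min at room temperature before luminescence reading. Line: DT40 Tdp1-/- complemented with hTDP1; camptothecin omitted.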
# * = called active by the depositor; ? = inconclusive; . = not tested or not shown. Unless noted, the call rests on the fitted dose curve; in most records, active means well fitted inhibition curve with a large enough effect; inconclusive means small, poorly fitted or top-dose-only effect; inactive means flat fitted curve, though single readings scatter.
SMILES,DRD3 agonist,IL1B secr inh,DRD3 antagonist,ClpP mod,DT40 TDP1 CPT,TDP1 cell noCPT
CCc1ccc(-c2cc(C)no2)cc1S(=O)(=O)Nc1ccc(Cl)cn1,0,36,-15,-10%,?,18%
CCCCN(CCCC)C(=O)C[n+]1cccc(/C=N/O)c1,0,17,17,1%,-14%,-22%
CCn1c(SCC(=O)NCCc2ccccc2)nc2c([nH]c3ccccc32)c1=O,1,81,-1,-5%,-15%,-5%
COc1ccc(C(CNC(=O)CCNC(=O)c2ccc(Br)cc2)N2CCOCC2)cc1 (configuration not stated),-2,0,-3,?,-3%,?
COc1ccc(C)cc1NC(=O)CSc1nnc(CC(=O)Nc2cccc(C(F)(F)F)c2)n1C,18,-14,-9,2%,-6%,-9%
CCC(C)NC(=O)C1CCN(C(=O)c2cc3sccc3n2Cc2ccc(Cl)cc2)CC1 (configuration not stated),12,.,.,-2%,3.7µM*,2.1µM*
Cc1ccc(C(=O)NC(=S)Nc2ccc3c(c2)OCCO3)c(C)c1,9,-7,34,1%,?,?
O=C(NCCCN1CCN(c2ccccc2)CC1)c1ccc2nc(CCc3ccccc3)oc2c1,12,.,.,1%,3.7µM*,4.6µM*
CCOc1ccc(Br)cc1S(=O)(=O)Nc1ccc(C(=O)Nc2ccc(C)cc2)cc1,0,-17,24,-11%,?,?
Cc1cccc(N2CCN(C(=O)Cc3c(C(=O)O)c(C)cn3C)CC2C)c1 (configuration not stated),3,.,.,-5%,-1%,7%
CN(CC(=O)Nc1c(Cl)cccc1Cl)C(=O)C1CC(=O)N(Cc2ccccc2)C1 (configuration not stated),-7,5,0,-2%,5%,0%
COC(=O)c1ccc(NC(=O)CSc2nnc(C)n2-c2ccccc2)cc1,-12,14,7,-1%,-6%,7%
COc1ccccc1-c1nn2c(=O)cc(CN3CCN(S(=O)(=O)c4ccc(C)cc4)CC3)nc2s1,7,.,.,-5%,5%,-14%
Cc1ccc(CNc2nc3c([nH]2)c(=O)n(C)c(=O)n3C)cc1,11,24,-15,20µM*,?,?
COCc1cccc(C2=CC(=O)C[C@H](c3ccc(OC)cc3)C2)c1,-14,-16,2,0%,-23%,-16%
CSc1nnc(CCCCCCCCc2nnc(SC)o2)o1,-9,-9,-1,1%,?,?
COc1ccc(C2C(C(=O)c3ccccc3)=C(C)Nc3nc4ccccc4n32)cc1OC (configuration not stated),1,0,0,-1%,?,15µM*
Cc1cccc(Nc2nnc(SCC(=O)NCC3CCCO3)s2)c1C (configuration not stated),4,0,15,-20%,?,-19%
Cc1cccc(C)c1-n1nnnc1-c1nc2ccccc2[nH]c1=O,-12,23,?,-8%,?,?
Cc1cc(C)cc(-n2ccnc2SCC(=O)Nc2ccccc2F)c1,-9,.,.,0%,23µM*,16µM*
Cn1c(CNc2ccc(Cl)cc2)nc2ccccc21,-15,10,-8,-4%,16µM*,?
CCCCC(=O)N(C)c1c(CC)nc2c(OCc3cc(Cl)cc(Cl)c3)cccn12,-10,-62*,-26,-6%,?,?
CCOc1ccccc1C(=O)NC(C)c1ccc2c(c1)OCO2 (configuration not stated),5,17,-2,-1%,18µM*,?
COc1ccc(C)cc1Nc1nc(C)nc2sc(C)cc12,3,22,13,.,?,21µM*
COc1ccc(F)cc1S(=O)(=O)Nc1ccncc1,0,2,7,1%,10%,-18%
SMILES,DRD3 agonist,IL1B secr inh,DRD3 antagonist,ClpP mod,DT40 TDP1 CPT,TDP1 cell noCPT
Cc1ccc(C)c(NC(=O)Cn2c(=O)n(Cc3ccco3)c(=O)c3ccc(C(=O)NC4CCCC4)cc32)c1,-6,.,.,-4%,?,16µM*
O=C(OC(C(=O)Nc1ccc(Cl)cc1C(F)(F)F)c1ccccc1)c1c(Cl)cccc1Cl (configuration not stated),-3,0,-24,-3%,?,13µM*
COc1cc(CC(NC(C)=O)C(=O)NC2CCN(c3nc(OC)nc(OC)n3)CC2)cc(OC)c1 (configuration not stated),14,-7,-4,.,5%,-4%
CC(N)c1csc(Nc2nccc(C(F)(F)F)n2)n1 (configuration not stated),3,4,30,1%,5%,?
CC(=O)Nc1cc(-c2cccc(C(=O)N(C)C)c2)cn2c(-c3ccc(C(C)=O)cc3)cnc12,23,?,84,-23%,16µM*,12µM*
COc1ccc(OCC(=O)Nc2ccc(N3CCN(Cc4ccccc4F)CC3)cc2)cc1,-2,8,0,0%,?,?
CCc1ccc(CN(C(=O)Nc2cccc(Cl)c2)c2ccccn2)cc1,-3,.,.,-3%,18µM*,?
Brc1cccc(CNCCCN2CCOCC2)c1,-13,32,?,2%,23µM*,?
C=CCOc1ccccc1CN1CCN(CCc2ccccc2)C(CCO)C1 (configuration not stated),-7,-15,?,1%,-17%,?
Cc1cccc(CSc2cn(CC(=O)N3CCCCC3)c3ccccc23)c1,6,.,.,-2%,?,21µM*
CC(C)(C)n1nnnc1C(c1ccccc1)N1CCN(C(=O)c2ccco2)CC1 (configuration not stated),56*,-11,0,-2%,-2%,?
C/C(=C\c1ccccc1)C(=O)N1CCN(c2cccc(C(F)(F)F)c2)CC1,2,-65*,42,0%,6%,-8%
CCOC(=O)c1ccc(NC(=O)c2cccc(S(=O)(=O)N3CCN(C(C)=O)CC3)c2)cc1,5,45,5,.,?,13µM*

# Compound activity from PubChem BioAssay.
